Compound activity (PubChem BioAssay)
CYP2C19 act = cytochrome P450 2C19 (human) activation; P33261; recombinant CYP2C19, luciferin-H EGE luminescence; hits give high values; 0 = fully inhibited enzyme, 1 = untreated enzyme; activation factor at 5 µM; 96,000 tested, under 10 active;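 active = activation factor of at least 2 at 5 µM in the primary screen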;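 also: 0 = wells with 2.5 mM tranylcypromine and 1 = vehicle-only wells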
Target sequence (P33261 whole entry, looked up): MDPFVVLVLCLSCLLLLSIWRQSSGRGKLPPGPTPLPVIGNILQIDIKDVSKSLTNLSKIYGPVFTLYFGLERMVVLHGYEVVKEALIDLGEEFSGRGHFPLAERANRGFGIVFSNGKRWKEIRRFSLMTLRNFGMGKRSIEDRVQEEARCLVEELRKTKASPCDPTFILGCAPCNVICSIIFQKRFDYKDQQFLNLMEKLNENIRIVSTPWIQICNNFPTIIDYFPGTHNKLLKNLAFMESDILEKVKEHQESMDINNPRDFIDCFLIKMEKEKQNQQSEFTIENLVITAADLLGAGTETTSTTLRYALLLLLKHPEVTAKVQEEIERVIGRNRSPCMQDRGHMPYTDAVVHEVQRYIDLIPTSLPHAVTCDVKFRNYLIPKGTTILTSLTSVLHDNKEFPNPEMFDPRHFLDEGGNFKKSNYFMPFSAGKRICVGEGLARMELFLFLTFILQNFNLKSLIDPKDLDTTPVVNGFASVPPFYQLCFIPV
CYP2C9 inh = human CYP2C9 inhibition; P11712; CYP2C9 Supersomes, luciferin-H conversion, luminescence; inhibition, % at 5 µM; 96,000 tested, 20% active; AID 777;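 active = blocking of liver enzyme CYP2C9 beyond about 50% at 5 µM, limit read from the data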
CYP2C19 inhib = blocks human cytochrome P450 2C19; P33261; CYP2C19 Supersomes, luciferin-H EGE luminescence, 30 min; inhibition, % at 5 µM; 96,000 tested, 21% active;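 active = CYP2C19 inhibition above a set limit at 5 µM in the primary screen, cut at about 50% in these data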;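 also: plate controls were negative control wells for no effect and 2.5 mM tranylcypromine positive control for full effect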
CYP2C9 act = increases human cytochrome P450 2C9 activity; AID 1024; recombinant CYP2C9, luciferin-H conversion, luminescence; hits give high values; factor 1 = untreated enzyme, 0 = blocked; P11712; activation factor at 5 µM; 96,000 tested, 1.4% active;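 active = activation factor of 2 or more for CYP2C9 at a 5 µM dose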;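 also: 0 = sulfaphenazole-blocked wells and 1 = vehicle-only wells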
Measles CPE = protection of cells from measles virus | protection (pct of control), % at 4 µM | Measles virus-infected cells, CPE protection, absorbance | 140,000 tested, 1.5% active; in the data active = protection mostly above about 24%, no sharp cut-off; inactive = mostly below about 26%
* = called active by the depositor. Compounds with a hit are over-represented: about 22% of the library has one in this group of screens.

For CN(C)/C=C(/C(=O)c1ccc(Cl)cc1Cl)S(=O)(=O)c1ccc(Cl)cc1 the results were CYP2C19 act 0.2, CYP2C9 inh 95.1*, CYP2C19 inhib 79.5*, CYP2C9 act 0 and Measles CPE 16.3.
CCOc1ccc(C(OC(=O)c2ccco2)C(=O)NCc2ccc(C)cc2)cc1 (configuration not stated) was read as CYP2C19 act 0.9, CYP2C9 inh 43.7, CYP2C19 inhib 12.4, CYP2C9 act 0.6 and Measles CPE 4.7.
`COC(=O)c1sc(NC(=O)CC(C)C)c(C(=O)OC)c1C` gave CYP2C19 act 0.4, CYP2C9 inh 26.4, CYP2C19 inhib 58.7*, CYP2C9 act 0.7 and Measles CPE 10.7.
Cc1cc(COc2ccccc2OCCN2CCN(C)CC2)no1 was read as CYP2C19 act 1.1, CYP2C9 inh -3.2, CYP2C19 inhib -12.8, CYP2C9 act 1 and Measles CPE 20.9.
Screening Cc1ccc(C2=NN3C(C(=O)c4ccccc4)Oc4ccccc4C3C2)cc1 (configuration not stated) returned CYP2C19 act 0.2, CYP2C9 inh 69.6*, CYP2C19 inhib 81.7*, CYP2C9 act 0.3 and Measles CPE 4.9.
For Cc1c(NS(C)(=O)=O)c(=O)n(-c2ccccc2)n1C the results were CYP2C19 act 1.1, CYP2C9 inh -0.8, CYP2C19 inhib -7.4, CYP2C9 act 1 and Measles CPE 55.0*.
For O=C(COc1ccc(S(=O)(=O)N2CCCCC2)cc1)NCc1ccncc1 the results were CYP2C19 act 0.1, CYP2C9 inh 92.4*, CYP2C19 inhib 92.5*, CYP2C9 act 0.1 and Measles CPE 15.8.
Screening CC(C)c1ccc(NC(=O)CN(Cc2ccccc2)S(C)(=O)=O)cc1 returned Measles CPE 6.4.
For Cc1cccc(C(=O)NCCc2nnc(SCC(=O)Nc3nc(C)cs3)n2C)c1 the results were CYP2C19 act 0.9, CYP2C9 inh 31.0, CYP2C19 inhib 12.6, CYP2C9 act 0.7 and Measles CPE 14.3.
`Cc1onc(-c2ccccc2)c1C(=O)NNC(=S)NC(=O)/C=C/c1cccs1` gave Measles CPE 13.6.
`Cc1oc(-c2ccccc2)nc1CS(=O)CC(=O)N1CCc2ccccc2C1` (configuration not stated) gave CYP2C19 act 0.4, CYP2C9 inh 67.9*, CYP2C19 inhib 60.9*, CYP2C9 act 0.3 and Measles CPE 17.4.
For Cc1cc(COc2ccccc2OCc2cc(C)no2)on1 the results were CYP2C19 act 0.7, CYP2C9 inh -1.2, CYP2C19 inhib 29.7, CYP2C9 act 1 and Measles CPE 7.7.
`COc1cccc(C(=O)N2CCN(Cc3ccccn3)CC2)c1OC` gave CYP2C19 act 0.9, CYP2C9 inh -7.6, CYP2C19 inhib 6.4, CYP2C9 act 1.1 and Measles CPE 33.6.
For Cn1c(=O)cc(SCC(=O)Nc2cccnc2)c2ccccc21 the results were CYP2C19 act 0.8, CYP2C9 inh -102.3, CYP2C19 inhib 17.6, CYP2C9 act 2* and Measles CPE 5.4.
`O=C(NCCCN1CCCCC1)C1(S(=O)(=O)c2ccc(Cl)cc2)CC1` gave CYP2C19 act 1.1, CYP2C9 inh 7.9, CYP2C19 inhib -7.6, CYP2C9 act 0.9 and Measles CPE 4.3.
For CC(C)CCn1c(SCCN2CCOCC2)nc2c1c(=O)[nH]c(=O)n2C the results were CYP2C19 act 0.8, CYP2C9 inh 85.3*, CYP2C19 inhib 17.9, CYP2C9 act 0.1 and Measles CPE 0.7.
For O=C(Nc1ccc(Cc2ccc(NC(=O)N3CCOCC3)cc2)cc1)N1CCOCC1 the results were CYP2C19 act 1.1, CYP2C9 inh -3.6, CYP2C19 inhib -9.0, CYP2C9 act 1 and Measles CPE 22.9.
For C=CCn1c(C(C)NC(=O)C(C)(C)C)nc2ccccc21 (configuration not stated) the results were Measles CPE 4.0.
`COc1cccc(NC(=O)CSc2nc3n[nH]c(C)c3c(=N)n2-c2cccc(OC)c2)c1` gave CYP2C19 act 0.1, CYP2C9 inh 79.5*, CYP2C19 inhib 88.0*, CYP2C9 act 0.2 and Measles CPE 2.6.
O=C(NNC(=S)Nc1cccc(C(F)(F)F)c1)c1cccc(Cl)c1 was read as Measles CPE 7.8.
COc1ccc(CCn2c(N)c(C#N)c3nc4ccccc4nc32)cc1OC was read as CYP2C19 act 0, CYP2C9 inh 40.4, CYP2C19 inhib 97.9*, CYP2C9 act 0.6 and Measles CPE 19.9.
Screening CCc1ccc(NC(=O)CSc2nc3n[nH]c(C)c3c(=N)n2-c2cccc(OC)c2)cc1 returned Measles CPE 8.0.
Screening COc1ccc(/C=C(/NC(=O)c2ccccc2)C(=O)N/N=C/c2ccncc2)c(OC)c1 returned Measles CPE 2.0.
CCc1nc2ccc(C(=O)NCc3ccco3)cc2nc1CC was read as CYP2C19 act 0.9, CYP2C9 inh -14.2, CYP2C19 inhib 6.7, CYP2C9 act 1.1 and Measles CPE 0.9.
Screening CCCCCC(=O)Nc1ccc(N2CCN(CC)CC2)c(Cl)c1 returned CYP2C19 act 0.9, CYP2C9 inh 66.9*, CYP2C19 inhib 12.6, CYP2C9 act 0.3 and Measles CPE 9.8.
For COc1ccc(-n2c(SCC(=O)Nc3nccs3)nnc2-c2ccoc2C)cc1 the results were CYP2C19 act 0.2, CYP2C9 inh 62.4*, CYP2C19 inhib 75.2*, CYP2C9 act 0.4 and Measles CPE 24.4.
For Cc1ccc(N(C(=O)c2csnn2)C(C(=O)NC(C)(C)C)c2cccs2)cc1 (configuration not stated) the results were CYP2C19 act 0.2, CYP2C9 inh 6.4, CYP2C19 inhib 76.6*, CYP2C9 act 0.9 and Measles CPE 9.9.
`CC(C)(C)NC(=O)CC(c1ccccc1)c1ccccc1O` (configuration not stated) gave CYP2C19 act 0.1, CYP2C9 inh 96.2*, CYP2C19 inhib 89.7*, CYP2C9 act 0 and Measles CPE 11.4.
CN(C)S(=O)(=O)c1ccc(NC(=O)CSc2nc3ccccc3n2-c2ccccc2)cc1 was read as Measles CPE 2.3.
`COc1ccc(-c2cn[nH]c2-c2ccc(OCc3ccc([N+](=O)[O-])cc3)cc2O)cc1` gave Measles CPE 4.7.
CCOC(=O)N1CCN(C(=O)CSc2nc(-c3cccc(C)c3)ns2)CC1 was read as CYP2C19 act 0.5, CYP2C9 inh 68.8*, CYP2C19 inhib 49.2, CYP2C9 act 0.3 and Measles CPE 4.7.
`Cc1ccc2c(c1)c1c3n2CC(=C2C(=O)OC(C)(C)OC2=O)NC3CCC1` (configuration not stated) gave CYP2C19 act 0.6, CYP2C9 inh 81.0*, CYP2C19 inhib 40.3, CYP2C9 act 0.2 and Measles CPE 4.7.
`COc1cc(NC(=O)CCCC(=O)OCC(F)(F)C(F)F)nc(OC)n1` gave CYP2C19 act 0.2, CYP2C9 inh -32.2, CYP2C19 inhib 75.8*, CYP2C9 act 1.3 and Measles CPE 17.5.
`Cc1cc(NC(=O)Cn2nnc3sc4c(c3c2=O)CCC(C(C)(C)C)C4)no1` (configuration not stated) gave CYP2C19 act 0.7, CYP2C9 inh 56.6*, CYP2C19 inhib 32.4, CYP2C9 act 0.4 and Measles CPE 6.7.
